Source: PubChem BioAssay
IL1B secr inh: inhibitors of inflammasome signaling (IL-1 beta secretion). THP-1 LPS/ATP IL-1B secretion, AlphaLISA, 16 h; active compounds read low. activity change, % at 57.5 µM. 360,000 tested, 4.7% active. AID 743279; in the data active = activity change below about -50%; inconclusive = mostly about -30% to -49%
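Secreted IL-1B measured by AlphaLISA bead assay after 16 h compound exposure of THP-1 cells; compounds (final up to 57.5 uM) added 1 h before LPS (250 ng/mL) and ATP (1.25 mM) stimulation; lower signal means less secretion.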
TDP1 cell CPT: growth inhibition of DT40 Tdp1-/-;hTDP1 cells with camptothecin (screen for TDP1 inhibitors); chicken DT40 Tdp1-/-;hTDP1 cells + 20 nM CPT, ATP luminescence, 48 h; Potency, µM (top dose mostly 46.2 µM), inactives show at the top dose activity change, negative = growth inhibition, usual class: inhibitors; 420,000 tested, 12% active; also: potency is read from the fitted curve at half-maximal effect; nearly all actives have a fitted effect of over 55% in size
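Cell growth measured by CellTiter-Glo luminescence after a minimum 48 h, 37 C compound exposure with 20 nM CPT in Tdp1-knockout DT40 cells stably expressing hTDP1, seeded 400/well; qHTS titration format.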
DT40 TDP1 no CPT: qHTS for Inhibitors of human tyrosyl-DNA phosphodiesterase 1 (TDP1): qHTS in cells in absence of CPT; Potency, µM (top dose mostly 46.2 µM), for inactives: at the top dose activity change, negative = growth inhibition, most hits filed as inhibitors; AID 686978, 2013; DT40 Tdp1-/- hTDP1 cells, no CPT, ATP luminescence, 48 h; 420,000 tested, 15% active; also: potency is read from the fitted curve at half-maximal effect; nearly all actives have a fitted effect of over 55% in size
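Stably hTDP1-transfected Tdp1-null chicken DT40 cells were treated with library compounds minus camptothecin and grown for at least 48 hr at 37 °C, after which cellular ATP was quantified by luminescence.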
RORgamma inh: ROR gamma (mouse) transcription inhibition; P51450; Drosophila S2 Gal4-RORgamma UAS-luciferase reporter, 20 h; Potency, µM (highest dose often 53.6 µM), for inactives: at the top dose activity change, negative = inhibition, actives largely listed as inhibitors; 310,000 tested, 5.4% active; AID 2551; also: potency is read from the fitted curve at half-maximal effect; nearly all actives have a fitted effect of over 60% in size
Target sequence (P51450 whole entry, looked up, the tested form may be a part): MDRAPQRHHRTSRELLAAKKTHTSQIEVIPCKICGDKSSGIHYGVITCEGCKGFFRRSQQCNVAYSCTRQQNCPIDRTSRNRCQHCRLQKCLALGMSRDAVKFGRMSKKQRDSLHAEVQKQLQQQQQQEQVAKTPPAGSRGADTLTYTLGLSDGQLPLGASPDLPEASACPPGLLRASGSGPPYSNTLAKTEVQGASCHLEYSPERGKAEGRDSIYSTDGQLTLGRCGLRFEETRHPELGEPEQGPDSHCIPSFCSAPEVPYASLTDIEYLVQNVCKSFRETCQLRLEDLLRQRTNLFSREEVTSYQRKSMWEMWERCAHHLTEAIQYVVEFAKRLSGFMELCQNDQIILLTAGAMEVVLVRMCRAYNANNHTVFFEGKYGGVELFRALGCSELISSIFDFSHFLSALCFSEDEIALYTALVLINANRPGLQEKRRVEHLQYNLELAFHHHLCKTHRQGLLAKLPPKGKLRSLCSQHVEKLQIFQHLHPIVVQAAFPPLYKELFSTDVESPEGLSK
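Stably transfected Drosophila Schneider cells are the test system, with ROR gamma fused to Gal4 and luciferase under UAS control; luminescence is read after 20 hr of 700 uM copper sulfate induction at ambient temperature.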
VP16 counter: counter-screen for ROR gamma inhibitors: Gal4-VP16 reporter | Potency, µM (doses to about 53.6 µM), inactives show at the top dose activity, negative = inhibition, most hits filed as inhibitors | 310,000 tested, 3.5% active | AID 2546 | Drosophila S2 Gal4-VP16 UAS-luciferase, luminescence, 20 h;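 also: Gal4-VP16 expression switched on by copper sulfate through the metallothionein promoter; potency is read from the fitted curve at half-maximal effect; nearly all actives have a fitted effect of over 50% in size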
ELG1 DNA repair: ELG1-dependent DNA repair inhibition | HEK293T ELG1-luciferase reporter, luminescence, 16 h; DNA damage induced by 5-fluorouridine | Potency, µM (titrated, usually from 46.1 µM), for inactives: top-dose activity change, negative = inhibition, actives largely listed as inhibitors | 330,000 tested, 2.3% active; also: potency is read from the fitted curve at half-maximal effect; nearly all actives have a fitted effect of over 55% in size
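5-Fluorouridine DNA damage + compound/DMSO, 2,000 cells/well, 16 h, 37 °C/5% CO2. ONE-Glo, 30 min RT, luminescence. Readout = decrease in reporter signal.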
Numbers without * were called inactive; ? = inconclusive; . = no result given; [ ] = another dose, or the depositor's remark. The list is not random: actives were taken first. Their share in the collection is about 21%. Unless noted, calls follow the shape of the dose curve; as a rule, active = well fitted curve in the direction sought with a large enough effect; inconclusive = small, poorly fitted or top-dose-only effect, or another doubt; inactive = no such curve, though single readings can be large; an effect the other way counts as inactive or inconclusive. % is scaled to controls: 0 for no effect and ±100 for the full control effect.

SMILES	IL1B secr inh	TDP1 cell CPT	DT40 TDP1 no CPT	RORgamma inh	VP16 counter	ELG1 DNA repair
Oc1ccc(Br)cc1/C=N/Nc1nc(N2CCCCC2)nc(N2CCOCC2)n1	?	15µM*	?	-13%	-1%	?
O=C1c2cccc3cccc(c23)C(=O)N1CCN1CCN(C(=S)Nc2ccc(F)cc2)CC1	.	.	.	-33%	-2%	1%
CCOCCCNC(=S)NCCNc1nc2ccc(C)cc2cc1C#N	0	?	?	?	7%	-20%
O=C(Nc1ccc(N2CCOCC2)c(Cl)c1)c1cc(F)c(F)cc1Cl	-58*	?	?	-37%	11%	?
CCC1(c2ccc(F)cc2)NC(=O)N(CC(=O)Nc2ccc(-c3nc4ccc(C)cc4s3)cc2)C1=O (stereo unspecified)	96	13µM*	6.5µM*	0.45µM*	-14%	?
NC1=NC(=O)/C(=C\c2ccc(-c3ccc(Cl)cc3)o2)S1	55	?	18µM*	-29%	-11%	15%
N=C1S/C(=C\c2ccc(O)cc2)C(=O)N1c1ccc(F)cc1	60	-16%	?	2.5µM*	2.8µM*	14%
COc1ccc(CC(=O)Nc2ccccc2N2CCCC2)cc1	24	-30%	-13%	-11%	9%	-22%
COc1cccc(N=Nc2ccc(O)c3ncccc23)c1	14	2.6µM*	2.6µM*	0.32µM*	-94%	?
C=CCn1c(SCC(=O)N(C(C)CC)C2CCS(=O)(=O)C2)nc2ccccc2c1=O (stereo unspecified)	-15	?	-14%	.	.	-7%
CCCCOc1ccc(C(=O)OCC(=O)N2CCOCC2)cc1	10	1%	?	10%	-20%	8%
CCOC(=O)Cc1csc(SCC(=O)c2c(N)n(CC(C)C)c(=O)n(C)c2=O)n1	11	9.2µM*	10µM*	?	10µM*	5.2µM*
COc1ccc(CNC(=O)/C=C/c2cc([N+](=O)[O-])ccc2OC(F)F)cc1	-8	15%	-21%	42%	5%	-24%
CCc1ccc(C(O)c2ncc(-c3ccc(C(F)(F)F)cc3)[nH]2)cc1 (stereo unspecified)	-7	?	?	.	.	.
O=C(NCc1ccccc1)C(=O)NCC1COc2ccccc2O1 (stereo unspecified)	64	2.9µM*	2.6µM*	-10%	8%	-7%
CCc1ccc(C(=O)Cc2cc3cccc(OC)c3oc2=O)cc1	10	-2%	-28%	0%	8%	0%
NNc1nc2c(F)cc(F)cc2s1	-25	?	23µM*	?	18µM*	?
Oc1ccc(N=Nc2ccc(Br)cc2)c(O)c1	72	26µM*	23µM*	?	?	?
Cc1ccc(NS(=O)(=O)c2c(C)[nH]c(C)c2C(=O)N2CCCCC2)cc1Cl	0	?	-18%	15%	0%	3%
CSc1ccc(C2=C/C(=C3/SC(=S)NC3=O)c3ccccc3O2)cc1	-1	?	?	.	.	.
COC(=O)c1ccc(C2c3c(oc4cc(C)c(C)cc4c3=O)C(=O)N2c2ccccn2)cc1 (stereo unspecified)	.	18%	-3%	.	.	.
O=C(Nc1c(-c2ccccc2)nc2sccn12)c1ccccc1	-1	?	?	6%	-11%	9%
CCOC(=O)C1=C(C)NC(SCC(=O)Nc2nc(C)cs2)=C(C#N)C1c1cccs1 (stereo unspecified)	.	.	.	20%	-8%	21µM*
CCN1CCCc2cc(CN(CCN3CCOCC3)C(=S)Nc3ccc(OC)cc3)ccc21	-10	-17%	-15%	?	0%[10 µM]	7%
CCCC1C2C(=O)N(c3cccc(C)c3)C(=O)C2ON1c1ccccc1 (stereo unspecified)	-11	-7%	2%	24%	0%	11%
SMILES	IL1B secr inh	TDP1 cell CPT	DT40 TDP1 no CPT	RORgamma inh	VP16 counter	ELG1 DNA repair
COC(=O)Nc1ccc(S(=O)(=O)N2CCC(Cc3ccccc3)CC2)cc1	?	?	21µM*	22%	16%	-13%
Clc1ccccc1-c1nnc2sc(-c3ccco3)nn12	0	-6%	-26%	-8%	9%	0%
N#C/C(=C(/O)c1ccco1)c1nc2ccccc2[nH]1	3	-11%	-17%	7.1µM*	?	-1%
O=C(COc1ccccc1)NCC(=O)N/N=C/c1ccc(O)cc1O	120	?	16µM*	?	0%	?
CS(=O)(=O)N1CCC2(CCN(c3ccccc3)CC2)CC1	.	-14%	?	28%	8%	.
Oc1c(Cl)ccc(Cl)c1Cl	.	.	.	2%	1%	.
COc1cc(/C=N/NC(=O)c2[nH]nc3c2CCc2ccccc2-3)ccc1O	31	?	?	6%	-23%	?
Cc1nc2ccccc2n1CC(=O)NCc1ccccc1	2	9.2µM*	12µM*	-30%	6.3µM*	-14%
Nc1nc(N)c2cc(Sc3ccc4ccccc4c3)ccc2n1	?	18µM*	8.2µM*	?	?	-4%
CC(C)CC(=O)Nc1nnc(S(=O)(=O)N(C)Cc2ccc(Cl)cc2)s1	.	-8%	-20%	.	.	.
O=C(Nc1ccc(N2CCN(C(=O)c3ccco3)CC2)cc1)c1cccs1	-52*	?	-29%	?	17%	?
CCCn1c(=O)c2ccccc2n2c(SCCOc3ccc(OC)cc3)nnc12	-4	?	?	-6%	0%	-13%
CCCc1ccc(OCc2ccc(C(=O)N3CCCC3)o2)cc1	19	?	21µM*	?	-25%	26%
CCC(C)CN1C(=O)CSCC1(C)C(=O)Nc1ccc2c(c1)OCCO2 (stereo unspecified)	17	-19%	-30%	.	.	.
CCOc1ccc(NC(=O)N2CCC(CN3CCCCCC3)CC2)cc1	.	18µM*	?	.	.	.
O=C(c1cccc(-c2nnc(-c3ccccc3)o2)c1)N1CCCCCC1	-14	?	14µM*	-12%	4%	19%
Cc1nnc(SCc2cc(=O)n3c(C)cccc3n2)s1	.	-6%	2%	.	.	.
CCn1c(=O)sc2cc(NS(=O)(=O)c3ccc(F)c(C)c3)ccc21	.	10µM*	10µM*	.	.	.
